Data from ChEMBL document CHEMBL1201862, “PubChem BioAssay data set” (2004).
About 1,900 (0.47%) of roughly 400,000 compounds were called active. About 14% were inconclusive and are not listed. The rule behind the calls is not given here. Shown is part of a subset that was picked to be rich in actives.

Target: Ataxin-2 (Homo sapiens) (UniProt Q99700)
Experiment: qHTS for Inhibitors of ATXN expression.
Format: functional

Ataxin-2 (Homo sapiens), sequence (Q99700 whole entry): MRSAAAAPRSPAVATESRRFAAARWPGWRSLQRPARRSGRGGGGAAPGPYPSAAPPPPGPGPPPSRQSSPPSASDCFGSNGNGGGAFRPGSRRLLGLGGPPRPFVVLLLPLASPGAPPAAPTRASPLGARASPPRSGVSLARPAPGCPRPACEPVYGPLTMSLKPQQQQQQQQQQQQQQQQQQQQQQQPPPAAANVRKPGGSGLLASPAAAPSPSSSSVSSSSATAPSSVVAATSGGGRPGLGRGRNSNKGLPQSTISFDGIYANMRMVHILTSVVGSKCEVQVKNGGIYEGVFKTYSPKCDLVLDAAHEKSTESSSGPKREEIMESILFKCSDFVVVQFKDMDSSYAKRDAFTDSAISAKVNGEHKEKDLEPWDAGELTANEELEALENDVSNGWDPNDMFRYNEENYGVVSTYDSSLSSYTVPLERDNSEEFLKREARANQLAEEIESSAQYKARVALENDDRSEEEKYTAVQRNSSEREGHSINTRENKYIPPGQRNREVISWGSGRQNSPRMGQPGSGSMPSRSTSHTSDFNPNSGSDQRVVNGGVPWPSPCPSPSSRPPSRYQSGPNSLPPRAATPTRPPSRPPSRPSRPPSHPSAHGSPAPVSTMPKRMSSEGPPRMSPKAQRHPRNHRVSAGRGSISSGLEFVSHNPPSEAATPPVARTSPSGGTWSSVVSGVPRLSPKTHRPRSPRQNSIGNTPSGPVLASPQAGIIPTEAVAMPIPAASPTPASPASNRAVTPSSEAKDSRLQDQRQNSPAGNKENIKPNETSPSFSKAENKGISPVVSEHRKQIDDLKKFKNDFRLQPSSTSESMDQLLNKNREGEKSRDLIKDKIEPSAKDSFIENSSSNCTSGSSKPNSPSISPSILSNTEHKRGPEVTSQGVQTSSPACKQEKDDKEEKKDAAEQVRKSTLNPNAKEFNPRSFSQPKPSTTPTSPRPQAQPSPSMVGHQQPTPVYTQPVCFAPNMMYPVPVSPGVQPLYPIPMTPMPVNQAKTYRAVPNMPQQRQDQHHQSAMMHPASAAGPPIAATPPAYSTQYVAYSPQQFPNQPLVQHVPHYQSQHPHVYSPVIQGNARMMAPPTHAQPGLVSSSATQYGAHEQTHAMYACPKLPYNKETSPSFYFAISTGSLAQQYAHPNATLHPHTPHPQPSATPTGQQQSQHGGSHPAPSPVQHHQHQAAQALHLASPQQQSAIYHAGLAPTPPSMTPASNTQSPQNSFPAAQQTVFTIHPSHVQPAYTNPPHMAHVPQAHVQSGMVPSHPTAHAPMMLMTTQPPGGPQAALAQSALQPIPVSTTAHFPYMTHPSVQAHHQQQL

Row | Structure (SMILES) | Potency
1 | CCOc1c(Cl)cc(CNCCc2c[nH]c3ccccc23)cc1OC | 20 µM (active)
2 | CCCN1CCc2cccc3c2[C@H]1Cc1ccc(O)c(O)c1-3 | 35.5 µM (active)
3 | Oc1nc2ccccc2n1C1CCN(C(c2cccs2)c2nnnn2Cc2ccccc2)CC1 (stereo unspecified) | 22.4 µM (active)
4 | O=C1NC(=O)N(CCc2ccccc2)C(=O)/C1=C(O)/C=C/c1c[nH]c2ccccc12 | inactive
5 | CNCCC(Oc1ccc(C(F)(F)F)cc1)c1ccccc1 (stereo unspecified) | 31.6 µM (active)
6 | CC[C@@H](O)C[C@H]1CCC[C@@]2(C[C@@H]3OC(=O)/C=C/[C@@](C)(O)[C@@H](O)[C@H](C)[C@@H](O)[C@H](OC4CCC(N(C)C)C(C)O4)[C@@H](O)[C@](C)(O)CCCCC/C=C/[C@@H]4CC(C)(C)O[C@@]4(O)C[C@H](O2)[C@H]3C)O1 (stereo partly specified) | 2.99 µM (active)
7 | CCN(CCCl)c1cc(CN(C)C)cc(NC(=O)c2ccc(C(=O)Nc3cc(CN(C)C)cc(N(CC)CCCl)c3)cc2)c1 | 20 µM (active)
8 | Cc1n[nH]c2ccc(-c3cncc(OC[C@@H](N)Cc4c[nH]c5ccccc45)c3)cc12 | 11.2 µM (active)
9 | CC(C)OC(=O)c1c(N)n(CC2CCCO2)c2nc3ccccc3nc12 (stereo unspecified) | inactive
10 | NC(=O)c1cn(C2OC(CO)C(O)C2O)c2ncnc(N)c12 (stereo unspecified) | 0.316 µM (active)
11 | COc1ccc(OC)c(CN2CCN(C(=O)Cc3ccccc3)CC2)c1 | inactive
12 | CCOC(=O)c1c(C)n(Cc2ccccc2)c2ccc(OCC(O)CNC(C)(C)C)cc12 (stereo unspecified) | 25.1 µM (active)
13 | O=C(c1ccccc1)C(CN1CCCC1)c1ccccc1 (stereo unspecified) | 25.1 µM (active)
14 | Cc1cccc(C)c1-n1nnnc1C(c1cccs1)N1CCC2(CC1)C(=O)NCN2c1ccccc1 (stereo unspecified) | 31.6 µM (active)
15 | CCCCCn1c(=O)c(C(=O)Nc2ccccc2Cl)c(O)c2ccccc21 | inactive
16 | Cc1ccc(C[n+]2c(-c3ccc(C)cc3)cc(-c3ccc(C)cc3)cc2-c2ccc(C)cc2)cc1 | 12.6 µM (active)
17 | Cc1cc2c(C(F)(F)F)cc(=O)oc2c2c1NCCC2 | inactive
18 | C=CC[C@@H](CC/C=C/C=C/CC/C=C\[C@@H]1CSC([C@@H]2C[C@@H]2C)=N1)OC | 17.8 µM (active)
19 | CCN1C(=O)C(=CNNC(=O)c2ccncc2)C(=O)N(CC)C1=S | inactive
20 | Oc1nc2ccccc2n1C1CCN(C(c2cc3ccccc3o2)c2nnnn2Cc2ccccc2)CC1 (stereo unspecified) | 10 µM (active)
21 | CC(C)(C)n1nnnc1C(c1cc2ccccc2o1)N1CCC2(CC1)C(=O)NCN2c1ccccc1 (stereo unspecified) | 39.8 µM (active)
22 | Cc1cccc(-c2noc(-c3ccc4c(c3)OCO4)n2)c1 | inactive
23 | COCCCn1c(=O)/c(=C\c2ccccc2OC(F)F)s/c1=C(/C#N)C(=O)NCCOC | inactive
24 | COc1ccc(OCC(=O)N2CCN(C/C=C/c3ccccc3)CC2)cc1 | inactive

Row | Structure (SMILES) | Potency
25 | Cc1ccc(C)c(S(=O)(=O)Nc2ccc3c(c2)CCCN3C(=O)c2cccs2)c1 | 39.8 µM (active)
26 | CC[n+]1c(C=CN(C)c2ccccc2)sc2ccc(Cl)cc21 | 17.8 µM (active)
27 | CC[C@@]1(O)C(=O)OCc2c1cc1n(c2=O)Cc2cc3c(NC(=O)CN)cccc3nc2-1 | inactive
28 | CCCNC(=O)c1c(N)n(CC2CCCO2)c2nc3ccccc3nc12 (stereo unspecified) | inactive
29 | COc1ccc(CN2Cc3cnnn3-c3ccccc3C2C#N)cc1 (stereo unspecified) | 12.6 µM (active)
30 | CCCCn1nnnc1C(c1cccc(OC)c1OC)N1CCC2(CC1)C(=O)NCN2c1ccccc1 (stereo unspecified) | 39.8 µM (active)
31 | C=C1C(=O)OC2CC3(C)OC3CCC(C)=CC(OC(C)=O)C12 (stereo unspecified) | 33.6 µM (active)
32 | CC(Cc1ccccc1)NC(=O)CCCCC(=O)NC(C)Cc1ccccc1 (stereo unspecified) | inactive
33 | COc1ccc(C(c2nnnn2Cc2ccccc2)N2CCC(n3c(O)nc4ccccc43)CC2)cc1 (stereo unspecified) | 15.8 µM (active)
34 | CCCCn1c(NS(=O)(=O)c2ccc(C)cc2)c(C(=O)OCC)c2nc3ccccc3nc21 | inactive
35 | CCCCn1nnnc1C(c1cccs1)N1CCC2(CC1)C(=O)NCN2c1ccccc1 (stereo unspecified) | 31.6 µM (active)
36 | CC(=O)C12CC(C)=C(C)CC1CC1C3CCC4=CC(=O)CCC4(C)C3CCC12C (stereo unspecified) | inactive
37 | CCN1C(=O)/C(=C/NNC(=O)c2ccncc2)C(=O)NC1=S | inactive
38 | CN1CC[C@@]2(C)c3cc(O)ccc3N(C)C12 (stereo partly specified) | 28.2 µM (active)
39 | O=C(COc1ccccc1)N1CCN(CCN2C(=O)c3cccc4cccc(c34)C2=O)CC1 | inactive
40 | Clc1ccc2sc(C3CCNCC3)nc2c1 | inactive
41 | CSCCC(c1nnnn1C1CCCCC1)N1CCC2(CC1)C(=O)NCN2c1ccccc1 (stereo unspecified) | 39.8 µM (active)
42 | CCCCCN1C(=O)c2cc(OC)ccc2[C@@]2(C(=O)OCC)Cc3cc(OC)ccc3[C@@H]12 | 11.2 µM (active)
43 | O=C(Nc1cccc2ncccc12)c1ccccc1Cl | inactive
44 | CC(C)c1ccc(N2C(=O)NC(=O)/C(=C/C=C/c3ccco3)C2=O)cc1 | 39.8 µM (active)
45 | CCC(C(=O)Nc1ccc(Cl)cc1)N1CCCC1=O (stereo unspecified) | inactive
46 | CCN(C(=O)COC(=O)c1cn(C)c2ccccc12)c1ccc(F)cc1 | inactive
47 | O=C1NCN(c2ccccc2)C12CCN(C(c1ccccc1OC(F)(F)F)c1nnnn1Cc1ccccc1)CC2 (stereo unspecified) | 39.8 µM (active)
48 | CC[C@H](C)/C=C(C)/C=C/C1=CC2=C(Cl)C(=O)[C@](C)(OC(C)=O)C(=O)C2=CO1 | 28.2 µM (active)

Row | Structure (SMILES) | Potency
49 | N=C(N)N/N=C/c1ccc(N(c2ccccc2)c2ccccc2)cc1 | inactive
50 | CCOc1c(Cl)cc(CNC(C)C(O)c2ccccc2)cc1OC (stereo unspecified) | inactive
51 | Nc1c(C(=O)Nc2ccc(Cl)cc2)sc2nc3c(cc12)N1CCC3CC1 | inactive
52 | COc1ccc(N2C(=O)NC(=O)/C(=C\c3c[nH]c4ccccc34)C2=O)cc1 | inactive
53 | O=C(NCC1=C(c2ccc3ccccc3c2)C[C@@H]2CC[C@H]1N2Cc1ccco1)c1ccc([N+](=O)[O-])cc1 | 31.6 µM (active)
54 | C=C(C=O)CC1CC(O)[C@]2(C)OC3CC4OC5C[C@]6(C)O[C@]7(C)CCC8OC9C[C@]%10(C)OC%11C(C)=CC(=O)OC%11CC%10OC9C[C@@H](C)C8OC7CC6O[C@]5(C)CC5OC5C4OC3CC2O1 (stereo partly specified) | 1.26 µM (active)
55 | CCCC[C@@H](C)C[C@@H](C)C(=O)N(C)[C@@H](CC(C)C)C(=O)N[C@H](C(=O)N(C)[C@H](C(=O)N1C[C@@H](O)C[C@H]1C(=O)N1C(=O)C=C[C@@H]1C)C(C)C)C(C)OC(C)=O (stereo partly specified) | 10 µM (active)
56 | O=c1c2ccccc2nc(/C=C/c2ccc(O)c(O)c2)n1-c1ccccc1 | inactive
57 | COc1ccc(C(c2nnnn2-c2ccc(OC)cc2)N2CCC3(CC2)C(=O)NCN3c2ccccc2)cc1 (stereo unspecified) | 35.5 µM (active)
58 | Cc1ccc(N/N=C/C=C/c2ccco2)cc1 | inactive
59 | O=C(NC1CCCCC1)N1Cc2cc(-c3ccccc3)ccc2-n2nncc2C1 | 39.8 µM (active)
60 | C[C@@H]1O[C@H](O[C@H]2C[C@@H](O)[C@@]3(CO)[C@H]4[C@@H](O)C[C@]5(C)[C@@H](C6=CC(=O)OC6)CC[C@]5(O)[C@H]4CC[C@]3(O)C2)[C@@H](O)[C@H](O)[C@@H]1O | 0.0891 µM (active)
61 | CN(C)c1c([N+](=O)[O-])cc(N2C(=O)C=CC2=O)cc1[N+](=O)[O-] | 25.1 µM (active)
62 | COc1ccc(-n2c(/C=C/c3ccc(O)c(O)c3)nc3ccccc3c2=O)cc1 | inactive
63 | CCc1ccc2c(c1)Sc1ccccc1CC2N1CCN(C)CC1 (stereo unspecified) | inactive
64 | Nc1c(C(=O)NCCN2CCOCC2)c2nc3ccccc3nc2n1Cc1ccccc1 | inactive
65 | N=C(N)N/N=C/c1cn(-c2ccccc2)nc1-c1cccs1 | 11.2 µM (active)
66 | Oc1nc2ccccc2n1C1CCN(C(CCc2ccccc2)c2nnnn2-c2ccc3c(c2)OCCO3)CC1 (stereo unspecified) | 39.8 µM (active)
67 | Ic1ccccc1CNC1C2CCN(CC2)C1C(c1ccccc1)c1ccccc1 (stereo unspecified) | 15.8 µM (active)
68 | C[C@@]12CC[C@H](O)C[C@@H]1CC[C@H]1[C@H]2CC[C@@]2(C)[C@@H](C3=CC(=O)OC3)CC[C@]12O | 0.708 µM (active)
69 | COc1ccc(C(=O)C2CCCN(Cc3cnc(C)s3)C2)c(OC)c1 (stereo unspecified) | inactive
70 | CC(C)CCNC(=O)c1c(N)n(CC2CCCO2)c2nc3ccccc3nc12 (stereo unspecified) | inactive
71 | O=C1NC(=O)N(CCc2ccccc2)C(=O)/C1=C\NN1CCOCC1 | inactive
